From PubChem BioAssay
AI-2 QS modul: Vibrio harveyi AI-2 quorum sensing modulators, primary screen, JMH597 strain, luminescence/OD600 ratio; Vibrio harveyi JMH597 AI-2 luminescence/OD600 ratio, 9 h; stronger effect = lower value; strain lacks LuxN and CqsS sensors; 0 = neutral-control median; activity change, % at 7.5 µM; 300,000 compounds, 0.4% hits; AID 2094, 2009; in the data active = activity change below about -75%, passing the limit was not always enough; inconclusive = no clear call, values can overlap the other calls;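 also: luminescence divided by OD600 gain over 9 h not by final OD600 alone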
SMARCA2 activ: SMARCA2 (BRM) function activators, primary screen, cell-based, luminescence, high throughput; MG213 cells, MMTV-luciferase reporter, dexamethasone, overnight; activation, % at 9.1 µM; 370,000 compounds, 1% hits; in the data active = activation above about 7.8%
HSF1 inh: HSF1 inhibitors in luciferase reporter cells, primary screen, cell-based, NIH3T3, luminescence; NIH3T3-HGL HSE-luciferase, MG132-induced, luminescence 8 h; stronger effect = lower value; activity change, negative = inhibition, % at 7.5 µM (by protocol); 300,000 compounds, 0.77% hits;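 active = more than half of replicate wells show activity change below -50%, luminescence cut by over half; inconclusive = some wells, but at most half, below -50%; inactive = no replicate well below -50%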;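 also: luciferase reports HSF-1 transcriptional activity via heat shock element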
PG9 Ab binder: binders of HIV-1 gp120 antibody PG9, primary screen, biochemical, TR-FRET. HIV-1 gp120 / PG9 antibody interaction. AID 624416, 2012. 360,000 compounds, 0.43% hits. inhibition, % at 6.7 µM. TR-FRET gp120-PG9 antibody binding; in the data active = inhibition above about 8.5%
HSP90 refold inh: HSP90 inhibitors, primary screen, cell lysate, luminescence. Rabbit reticulocyte lysate, luciferase refolding luminescence, 3 h. inhibition, % at 5.6 µM. 290,000 compounds, 0.91% hits. AID 1789, 2009;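 active = inhibition above the screen-wide mean plus 3 SD, computed separately per campaign, cut at about 16% in these data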;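 also: inhibitors lower the luminescence because luciferase stays unfolded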
FXN GAA850 act: FXN promoter activators, primary screen, cell-based, luciferase luminescence, HEK293 lucGAA850; AID 540364, 2011; HEK293 lucGAA850 FXN promoter luciferase reporter, 24 h; percent of 10 µM SAHA response; activation, % at 6 µM; 360,000 compounds, 0.56% hits;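 active = activation above the average of all compounds screened plus 3 SD, cutoff fixed separately per campaign, cut at about 7.5% in these data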
JMH597 growth: Vibrio harveyi growth inhibition, confirmation, counter-screen for AI-2 quorum sensing project, JMH597 strain, OD600 absorbance. shares compounds with AI-2 QS modul. 750 compounds, 1% hits. growth inhibition, % at 7.5 µM. 9 h; lacks LuxN and CqsS sensors;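 active = every replicate shows growth inhibition above 50%; inconclusive = at least half, but not all, replicates pass that cutoff; inactive = fewer than half of replicates pass it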
BB721 lum counter: luminescence inhibition in constitutive-on V. harveyi, confirmation, counter-screen for LuxS inhibitor project, strain BB721, luminescence readout; shares compounds with AI-2 QS modul; Vibrio harveyi BB721 luminescence, 9 h; inhibition, % at 7.5 µM; 750 compounds, 95% hits; AID 2727, 2010;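 active = inhibition above about 80% in every replicate, not just on average, limit read from the data; inconclusive = at least half of replicates past the limit, but not all; inactive = fewer than half of replicates past the limit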
BB721 growth rt: growth inhibition of V. harveyi BB721, confirmation, cytotoxicity control for AI-2 quorum sensing inhibitors, strain BB721, absorbance OD600; shares compounds with AI-2 QS modul; Vibrio harveyi BB721 growth, 9 h; growth inhibition, % at 7.5 µM; 750 compounds, 3% hits; AID 2728, 2010;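 active = every replicate shows growth inhibition above 50%; inconclusive = at least half but not all replicates above 50% inhibition; inactive = under half of replicates above 50% inhibition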
AI-2 QS JMH597: Vibrio harveyi AI-2 signaling luminescence modulation – JMH597 strain, confirmation; shares compounds with AI-2 QS modul; Vibrio harveyi JMH597 AI-2 quorum sensing luminescence, 9 h; luxN and CqsS knockout, AI-2 only; inhibition, % at 7.5 µM; 750 compounds, 97% hits; AID 2736, 2010;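 active = every replicate shows more than 75% inhibition of signal versus neutral control wells; inconclusive = half to three quarters of replicates exceed 75% inhibition; inactive = fewer than half of replicates exceed 75% inhibition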
Numbers stand for hits; – = inactive; ? = inconclusive; · = no result given. Shown are actives, neighbours in structure and some others; about 3.4% of the full set was active somewhere.

SMILES	AI-2 QS modul	SMARCA2 activ	HSF1 inh	PG9 Ab binder	HSP90 refold inh	FXN GAA850 act	JMH597 growth	BB721 lum counter	BB721 growth rt	AI-2 QS JMH597
Cc1cc(NS(=O)(=O)c2ccc(NC(=O)CSc3nnc(-c4ccncc4)n3-c3ccccc3)cc2)nc(C)n1	·	–	·	·	·	·	·	·	·	·
Cc1cc(-c2cc(NC(=O)Cc3c[nH]c4ccccc34)ccc2N(C)c2cccnc2)ccc1F	·	–	·	–	·	·	·	·	·	·
Cc1cccc(NC(=O)CCN2C(=O)c3ccccc3C2=O)c1	?	–	–	–	–	–	–	88.4	–	91.6
Cc1ccc(CNC(=O)CCc2ccccc2)cc1	-81.0	–	–	–	–	–	–	92.5	–	93.9
CCc1ccc(OCC(=O)Nc2ccc(S(=O)(=O)Nc3ccccn3)cc2)cc1	-85.0	–	–	–	–	–	–	89.0	–	96.5
O=C(Nc1cccc(Cl)c1)N(CCN1CCOCC1)Cc1cccc(Cl)c1	–	–	–	–	–	–	·	·	·	·
O=C(CN1C(=O)c2ccccc2C1=O)Nc1cccc(Cl)c1	-93.5	–	–	–	–	–	–	98.8	–	99.1
Cc1cc(NC(=O)CN2C(=O)c3ccccc3C2=O)no1	?	–	–	–	–	–	–	83.7	–	87.1
Cc1ccccc1C(c1ncccc1C)N(C)C(=O)C1CCN(CCOc2ccc(Cl)cc2Cl)CC1 (stereo not drawn)	·	–	·	–	·	–	·	·	·	·
COc1ccc(OCC(=O)Nc2ccc(S(=O)(=O)Nc3cc(C)on3)cc2)cc1	-84.2	–	–	–	·	–	–	90.7	–	92.0
CN(C)c1ccc(-c2nn3c(-c4cccnc4)nnc3s2)cc1	–	·	–	·	·	·	·	·	·	·
COc1ccc(C2(C)NC(=O)N(CC(=O)Nc3ccc(S(=O)(=O)N4CCCC4)cc3)C2=O)cc1 (stereo not drawn)	-90	–	–	–	–	–	–	89	–	94
CC(C)C[C@H]1COc2cc(Br)ccc2S(=O)(=O)N1Cc1ccc(F)cc1F	·	–	·	–	·	·	·	·	·	·
COC(=O)C1=C(C)N(Cc2cccc(C(F)(F)F)c2)C(=NCc2cc(OC)c(OC)c(OC)c2)NC1c1ccccc1 (stereo not drawn)	·	–	·	–	·	·	·	·	·	·
CC(=O)Nc1ccc(OS(=O)(=O)c2c(C)cc(C)cc2C)cc1	–	–	–	–	–	–	·	·	·	·
O=C(Cn1nnc2ccccc2c1=O)Nc1ccc2c(c1)CCC2	-94	–	–	–	–	–	–	99	–	99
O=C(C[n+]1cc(-c2ccc(F)cc2)n2c1CCC2)Nc1nc(-c2ccccc2)cs1	–	–	–	–	–	–	·	·	·	·
Cc1ccc(CNc2ccc3c(c2)ncn3C)cc1	-82	–	–	–	–	–	–	91	–	95
COC(=O)[C@]12C[C@H](CC(=O)NCCC(C)C)C(=O)N(Cc3cccc4ccccc34)C1=C[C@H](C(C)C)O[C@@H]2C1CC1	·	–	·	·	·	·	·	·	·	·
CCn1c(SCc2ccccc2)nnc1-c1ccc(S(=O)(=O)N2CCCCC2)cc1	?	–	–	–	–	–	–	89	–	94
Cc1cccc(CS(=O)(=O)c2ncc(Cl)c(C(=O)Nc3c(C)cccc3C)n2)c1	–	–	–	–	–	–	·	·	·	·
CC(C)C[C@@H](CN)NC(=O)c1nc[nH]c1C(=O)N[C@@H](CC(=O)O)C(=O)CNC[C@H](C)NC(=O)c1nc[nH]c1C(=O)N[C@@H](CC(=O)O)C(=O)O	·	–	·	–	·	–	·	·	·	·
CC(=O)c1cccc(NC(=O)CN2C(=O)c3ccccc3C2=O)c1	-96.2	–	–	–	–	–	–	99.5	–	99.6
CC1SC(C)C(=O)N(CC(=O)Nc2ccc([N+](=O)[O-])cc2)C1=O (stereo not drawn)	-94	–	–	–	–	–	–	99	–	99
Cc1cc(NS(=O)(=O)c2ccc(C(C)C)cc2)no1	-85.6	–	–	–	–	–	–	87.3	–	99.8
SMILES	AI-2 QS modul	SMARCA2 activ	HSF1 inh	PG9 Ab binder	HSP90 refold inh	FXN GAA850 act	JMH597 growth	BB721 lum counter	BB721 growth rt	AI-2 QS JMH597
O=C(Nc1cccc(Cl)c1)OCc1cnc(Cl)s1	?	–	–	–	–	–	–	92	–	92
O=C(Nc1ccc(S(=O)(=O)N2CCCC2)cc1)C1CCCCC1	-83	–	–	–	–	–	–	93	–	96
Cc1ccc(S(=O)(=O)Nc2nc3ccccc3nc2N2CCOCC2)cc1	·	–	·	–	·	–	·	·	·	·
Cc1ccc(S(=O)(=O)N2CCCC2C(=O)N2CCN(c3ccccc3)CC2)cc1C (stereo not drawn)	·	–	·	·	·	·	·	·	·	·
CCCCc1nnn2c1C1c3cc(Br)ccc3CCN1C(=O)C2 (stereo not drawn)	·	–	·	–	·	·	·	·	·	·
O=C(Cn1cnc2ccccc2c1=O)Nc1ccc2c(c1)CCC2	-83	–	–	–	–	–	–	99	–	99
CNC(=O)C[C@@H]1CC[C@@H]2[C@H](COC[C@H](O)CN2S(=O)(=O)c2ccccc2Cl)O1	·	–	·	–	·	·	·	·	·	·
C#CCCN([C@H](C(=O)OC)C(C)C)S(=O)(=O)c1ccccc1Br	·	–	·	·	·	·	·	·	·	·
CC(=O)Nc1ccc(OS(=O)(=O)c2ccc(C)cc2C)cc1	–	–	–	–	–	–	·	·	·	·
O=C(NCc1ccccc1F)Nc1ccc([N+](=O)[O-])cc1	?	–	–	–	–	–	–	91	–	93
Cc1cc2c(c(=O)o1)[C@@]1(C(=O)N(C)c3c(Br)cccc31)C1=C(CCCC1=O)O2	·	–	·	–	·	·	·	·	·	·
O=C(COn1nnc2ccc(Cl)cc21)NCc1ccccc1	-88.9	–	–	–	–	–	–	95.8	–	97.2
O=C(Cn1nnc2ccccc2c1=O)NC1CCCc2ccccc21 (stereo not drawn)	–	–	–	–	–	–	·	·	·	·
O=C(NCCc1ccccc1)C1COc2ccccc2O1 (stereo not drawn)	–	–	–	–	–	–	·	·	·	·
O=C(CN1C(=O)c2ccccc2C1=O)Nc1cccc(S(=O)(=O)Nc2ccccc2Cl)c1	-82.7	–	–	–	–	–	–	90.4	–	92.5
